“And” between values parts separate entries of the source, which are not always exact repeats. Identical values can stand only once. The whole screen tested about 1,300 compounds, of which about 1,000 (77%) were called active. About 7% were inconclusive and are not listed. The set was probably picked from earlier hits. Some of the results follow. A number with no mark means an inactive call. Calls come from the whole dose curve; as a rule, active = well fitted inhibition curve with a large enough effect; inconclusive = small, poorly fitted or top-dose-only effect; inactive = no such curve, though single readings can be large or run the other way.
% is set by controls: 0 for no effect and ±100 for the full control effect; potency is the fitted concentration of half-maximal effect.

The experiment in a line: qHTS of small molecules that selectively kill Giardia lamblia: Hit Validation.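 Note: viability measured as ATP content by luminescence so killing lowers signal; nearly all actives have a fitted effect of over 65% in size.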 The following applies: Giardia lamblia trophozoite viability, dose-response; series mostly up to 38.3 µM; activity change, negative = killing: at the top concentration. An excerpt:
Giardia lamblia is a human pathogen afflicting impoverished nations, and the most common cause of outbreaks of diarrhea in the United States. Giardia has been classified by the CDC as a category B bioterrorism organism. The favored anti giardiasis drugs in the US are metronidazole or tinidazole, compounds that have undesirable side effects. Moreover, increasing resistance to drug regimes and recurrence are a concern. It is thus clear that alternative drug treatments are needed.
In a collaboration between the University of Maryland, College Park and the NIH Chemical Genomics Center, a bioluminescence Giardia viability assay based on the trophozoites' ATP content was developed. This assay is suitable for high throughput screening, and miniaturized the assay for compound screening in 1536-well plates. The goal of the project is to screen the Molecular Libraries Small Molecule Repository (MLSMR) for compounds that selectively kill Giardia trophozoites.
NIH Chemical Genomics Center [NCGC]
NIH Molecular Libraries Probe Centers Network [MLPCN]
Assay Submitter (PI): Osnat Herzberg, University of Maryland, College Park, MD.
1. Dispense 2 ul/well media
2. Dispense 23 nl/well compounds
3. Dispense 4 ul/well Giardia trophozoites at a concentration of 100 cells/well
4. Incubate 48 hrs at 37 deg C anaerobically
5. Dispense 4 ul/well ATPLite 1-Step Luminescence assay kit
6. Incubate 15-30 min at room temperature
7. Read luminescence signal on ViewLux plate reader
Background: Quantitative high-throughput screening tests each substance at several concentrations.
Regarding `COc1ccc(-c2nc(CSCC(=O)NC3CCCC3)c(C)o2)cc1OC`, the “activity change, negative = killing” value is -30.1%.
`c1csc(-c2ccc(N3CCOCC3)nn2)c1`: the Potency is 3.65 µM (active).
On the same count and under the same terms, the value for `Cc1ccc(C2=NCCn3c2c2ccccc2[n+]3[O-])cc1` was 0.146 µM (active); that for `Cc1cccc(N2CCN(C(=S)Nc3ccc4nc(N5CCN(C)CC5)cc(C)c4c3)CC2C)c1` (stereo unspecified) was 4.1 µM (active).
`CN(C)S(=O)(=O)c1cccc(C(=O)NCCNC(=O)c2cccc(S(=O)(=O)N(C)C)c2)c1`: the “activity change, negative = killing” value is 15.2%.
In the case of `O=C(COC(=O)c1cc(Cl)ccc1O)NC(=O)NCc1ccccc1`, the “activity change, negative = killing” value is 1.53%.
As for `Cc1cnc([N+](=O)[O-])n1CCOC(=O)c1cccc(F)c1`, the Potency is 1.16 µM (active).
Same read-out and setting: under `COc1ccc(S(=O)(=O)N2CCCCC2)cc1NC(=O)c1ccc([N+](=O)[O-])o1` stands 1.45 µM (active).
Same read-out and setting: under `CC(C)N1CCc2c(sc(NC(=O)c3cc4cc([N+](=O)[O-])ccc4s3)c2C(N)=O)C1` stands 2.59 µM (active).
On the same count and under the same terms, under `COc1cc(/C=C/c2ccc3cccc(OC)c3n2)c(OC(C)=O)c([N+](=O)[O-])c1` stands 1.83 µM (active); under `Brc1ccc(CNc2nc3ccccc3n2CCN2CCCCC2)cc1`, 0.516 µM (active); under `Cc1cc(C)cc(Oc2ccc(NC(=O)C3CC=CCC3C(=O)O)cc2)c1` (stereo unspecified), 1.3 µM (active).
For `O=C(Nc1cc([N+](=O)[O-])c2[nH]c(=O)c3ccccc3c2c1)C(F)(F)F`, the Potency was 1.03 µM (active).
Still for that read-out and setting: under `Cc1ncc([N+](=O)[O-])n1CCOC(=O)c1cc(Cl)cc(Cl)c1N` stands 0.163 µM (active).
Regarding `CCOC(=O)CSc1ccc(C(=O)NCCCN2CCOCC2)cc1[N+](=O)[O-]`, the Potency was 18.3 µM (active).
On the same count and under the same terms, under `O=C(Nc1ccc(S(=O)(=O)N2CCOCC2)cc1)c1ccc([N+](=O)[O-])o1` stands 1.45 µM (active).
On the same count and under the same terms, the value for `O=C(N/N=C\c1ccc(O)c([N+](=O)[O-])c1)C1COc2ccccc2O1` (stereo unspecified) was 5.16 µM (active).
The same measure, in the same setting: the value for `O=C(CCc1ccccc1)Nc1ncc([N+](=O)[O-])s1` was 0.23 µM (active).
`O=C(/C=C/c1ccc([N+](=O)[O-])s1)N1CCCC1`: the Potency was 1.83 µM (active).
Turning to `O=C(CSc1ccsc1[N+](=O)[O-])NCCc1ccccc1`, the Potency was 0.818 µM (active).
As for `O=[N+]([O-])c1cccc(S(=O)(=O)c2ccc(NCCOCCO)c([N+](=O)[O-])c2)c1`, the Potency was 1.63 µM (active).
On to `CCC(=O)N1CCN(c2ccc(NC(=O)c3ccc([N+](=O)[O-])o3)cc2)CC1`, for which the Potency was 0.918 µM (active).
The same measure, in the same setting: the value for `COc1ccc(CN(C(=O)CSc2nnc(-c3ccc(OC)c(OC)c3)o2)c2ccc(F)cc2)cc1` was 3.65 µM (active); that for `Cc1c(N=Nc2ccc(N(C)C)cc2)c(=O)n(-c2ccccc2)n1C` was 0.65 µM (active).
Same read-out and setting: the value for `COc1cc(Nc2ccc(C)cc2)c([N+](=O)[O-])nc1[N+](=O)[O-]` was 1.45 µM (active); that for `O=C(/C=C/c1ccc(O)c([N+](=O)[O-])c1)c1ccc2ccccc2c1` was 2.05 µM (active).
On to `COc1cccc(NC(=O)COc2cccnc2[N+](=O)[O-])c1`, for which the Potency is 4.6 µM (active).
As to `CC(=O)c1c(C)n([O-])c2ccc(C)cc2[n+]1=O`, the Potency is 0.41 µM (active).
Same read-out and setting: under `O=C1S/C(=C\c2ccc(O)c([N+](=O)[O-])c2)C(=O)N1c1ccccc1Cl` stands 1.63 µM (active).
Same read-out and setting: under `Cc1ccc(C(=O)c2c3ccc([N+](=O)[O-])cc3[n+]([O-])n2CCCN)cc1` stands 4.6 µM (active); under `CCOc1ccc(-c2cc(C(=O)N3CCN(c4ccccn4)CC3)c3ccccc3n2)cc1`, 1.63 µM (active) and 1.45 µM (active) and 3.26 µM (active).
The same measure, in the same setting: under `O=C(Nc1ccc(N2CCOCC2)c(Cl)c1)c1ccc([N+](=O)[O-])o1` stands 0.729 µM (active).
For the compound `C=CCNc1ncnc2sc(SC)nc12`, the “activity change, negative = killing” value is -20.1%.
In the case of `CN(Cc1ccccc1)C(=O)c1ccc([N+](=O)[O-])o1`, the Potency is 3.65 µM (active).
Consider `CC(C)c1ccc(N=c2c([N+](=O)[O-])nn(-c3ccc4c(c3)OCCO4)n2O)cc1`, for which the Potency was 2.05 µM (active).
On the same count and under the same terms, the value for `O=[N+]([O-])c1ccc2nc(-c3ccc(OC(F)F)cc3)cn2c1` was 2.31 µM (active); that for `C[n+]1ccnc2ccccc21` was 2.59 µM (active).
Still for that read-out and setting: the value for `Cc1cc(N2CCN(C)CC2)nc2ccc(NC(=S)N3CCN(c4cccc(Cl)c4)CC3)cc12` was 1.16 µM (active); that for `CCC(=O)N1CCN(c2ccc(NC(=O)c3ccc([N+](=O)[O-])o3)cc2Cl)CC1` was 0.65 µM (active).
On the same count and under the same terms, the value for `CC(=O)N(/N=C/c1ccc([N+](=O)[O-])o1)c1nc2ccccc2c(=O)n1-c1ccccc1` was 1.03 µM (active); that for `Cc1c(Cl)cccc1NC(=O)CCCn1cnc([N+](=O)[O-])n1` was 4.1 µM (active); that for `Cc1c(Br)c([N+](=O)[O-])nn1C(C)C(=O)Nc1ccc2c(c1)OCO2` (stereo unspecified) was 1.16 µM (active).
As to `CC(=O)O[C@@H]1[C@@H](OC(C)=O)[C@H](n2ccc3cc([N+](=O)[O-])ccc32)OC[C@@H]1OC(C)=O`, the Potency was 0.259 µM (active).
The same measure, in the same setting: the value for `O=C(Cc1csc(Nc2nc(=S)[nH]c3ccccc23)n1)NCCCN1CCN(c2ccccc2F)CC1` was 14.5 µM (active); that for `O=C(COc1cccnc1[N+](=O)[O-])Nc1ccc2c(c1)CCC2` was 16.3 µM (active); that for `O=[N+]([O-])c1ccc(CSc2nnc(-c3cccnc3)o2)cc1` was 3.65 µM (active).
On the same count and under the same terms, under `O=[N+]([O-])c1ccc(/C=C/C2=NN(c3ccccc3)C(c3ccco3)C2)o1` (stereo unspecified) stands 0.115 µM (active).
`O=C(Nc1ccccc1N1CCN(C(=O)c2ccccc2)CC1)c1ccc([N+](=O)[O-])o1`: the Potency was 0.818 µM (active).
The same measure, in the same setting: the value for `O=C(Nc1ccc(N2CCCCC2)cc1)c1ccc([N+](=O)[O-])o1` was 3.26 µM (active); that for `O=C(Nc1nnc(-c2ccco2)o1)c1ccc([N+](=O)[O-])s1` was 3.65 µM (active).
On the same count and under the same terms, under `O=C(CSc1ccsc1[N+](=O)[O-])N1CCN(c2ccccn2)CC1` stands 0.579 µM (active); under `COc1ccc(C(=O)c2c3ccc([N+](=O)[O-])cc3[n+]([O-])n2CCCC(N)=O)cc1`, 4.1 µM (active).
Regarding `Cn1nc(-c2ccc(Cl)cc2)nc2c(=O)n(C)c(=O)nc1-2`, the Potency was 0.13 µM (active).
Turning to `COC(=O)c1c(NC(=O)c2ccc([N+](=O)[O-])o2)sc2c1CCN(C(C)C)C2`, the Potency was 0.818 µM (active).
As for `COc1ccc(OC)c(/C=C/c2ccc3ccccc3n2)c1`, the “activity change, negative = killing” value was -32.6%.
Turning to `CN(C(=O)c1cc([N+](=O)[O-])ccc1NCc1cccnc1)c1ccccc1`, the “activity change, negative = killing” value was -18%.
`CCCOC(=O)/C(=C\c1ccc([N+](=O)[O-])o1)NC(=O)c1ccccc1`: the Potency is 0.729 µM (active).
As to `Clc1ccccc1CSc1nc2ccncc2[nH]1`, the Potency is 3.65 µM (active).
For the compound `CCOC(=O)N1C(C)CN(/[N+]([O-])=N/Oc2ccc([N+](=O)[O-])cc2[N+](=O)[O-])CC1C` (stereo unspecified), the Potency is 5.79 µM (active).
The same measure, in the same setting: under `CC1=C(C(=O)Nc2ccc(CC(=O)NCc3ccc(OC(C)C)cc3)cc2)SCCO1` stands 4.1 µM (active).
With `CN=c1c([N+](=O)[O-])nn(-c2ccc3c(c2)OCCO3)n1O`, the Potency was 4.1 µM (active).
Still for that read-out and setting: under `COc1ccc(-c2nnc(NC(=O)c3ccc([N+](=O)[O-])o3)o2)c(OC)c1` stands 2.05 µM (active); under `COc1ccc(NC(=O)OCCn2c([N+](=O)[O-])cnc2C)cc1`, 0.65 µM (active); under `N#C/C(=C(/O)c1ccc([N+](=O)[O-])o1)c1nc2ccccc2[nH]1`, 0.326 µM (active).
On the same count and under the same terms, under `O=C(COc1cccnc1[N+](=O)[O-])NCCc1ccc(Cl)cc1` stands 3.65 µM (active).
On to `O=C(CSc1nnc(NC(=O)c2c(F)cccc2F)s1)Nc1ccc(F)cc1`, for which the “activity change, negative = killing” value was -33.4%.
As to `CCN(CC)CCNC(=O)c1ccc(NC(=O)COc2ccc3c(c2)CCC3)cc1`, the “activity change, negative = killing” value is -8.63%.
For `O=C1C(c2ccncc2)=C(O)c2ccccc21`, the Potency is 9.18 µM (active).
On the same count and under the same terms, the value for `O=C(COc1cccnc1[N+](=O)[O-])c1c[nH]c2ccccc12` was 5.16 µM (active); that for `Cc1cnc([N+](=O)[O-])n1CCOC(=O)NC(=O)c1ccccc1` was 0.918 µM (active).
For `Cc1ccc(C(=O)c2c3ccc([N+](=O)[O-])cc3[n+]([O-])n2CCCC(N)=O)cc1`, the Potency is 3.65 µM (active).
Same read-out and setting: the value for `CC1CCN(c2c([N+](=O)[O-])nn(-c3ccc4c(c3)OCCO4)[n+]2[O-])CC1` was 1.03 µM (active); that for `O=C1/C(=C/c2ccncc2)CCC/C1=C\c1ccncc1` was 18.3 µM (active).
Still for that read-out and setting: under `O=C(Nc1ccc(Br)cn1)c1ccc([N+](=O)[O-])o1` stands 1.63 µM (active); under `O=C(COc1cccnc1[N+](=O)[O-])Nc1ccc(F)cc1`, 5.79 µM (active).
For the compound `CN(C)c1ccc2nsnc2c1[N+](=O)[O-]`, the Potency was 3.65 µM (active).
Same read-out and setting: under `O=c1c(-c2cccc([N+](=O)[O-])c2)[n+]([O-])c2ccccc2n1O` stands 5.16 µM (active); under `CN(C(=O)CN1CCN(c2ccc([N+](=O)[O-])cn2)CC1)c1ccccc1`, 4.1 µM (active).
The same measure, in the same setting: the value for `N#Cc1c(Nc2ccccc2)[n+]([O-])c2ccc(Cl)cc2[n+]1[O-]` was 1.63 µM (active); that for `O=c1c2c([N+](=O)[O-])cc([N+](=O)[O-])cc2nc2ccccn12` was 2.59 µM (active); that for `O=C(N/N=C/c1ccc([N+](=O)[O-])o1)c1cc(-c2ccc(-c3ccccc3)cc2)nc2ccccc12` was 1.03 µM (active).
For `CC(=O)OCCSc1c(-c2ccccc2)c2cc(Cl)ccc2[nH]c1=O`, the “activity change, negative = killing” value was -2.52%.
With `O=S1(=O)[C@H]2C[C@@H]3C=C[C@@]2(CN1Cc1cccc(F)c1)O3`, the “activity change, negative = killing” value is -10.8%.
Regarding `O=C(NCc1ccco1)c1ccc([N+](=O)[O-])o1`, the Potency is 1.83 µM (active).
On the same count and under the same terms, the value for `CCOC(=O)c1c(C)[nH]c(C)c1S(=O)(=O)N1CCN(c2ccc([N+](=O)[O-])cc2)CC1` was 7.29 µM (active); that for `Cc1csc(NC(=O)CSc2nc3[nH]c(=O)cc(O)c3s2)n1` was 1.03 µM (active).

Values taken from PubChem BioAssay AID588397 (National Center for Advancing Translational Sciences (NCATS), 2011).
